Pol iota inh – qHTS for Inhibitors of Polymerase Iota; Pol iota fluorescent replication assay, 10 min; Potency, µM (highest dose often 115 µM), most hits filed as inhibitors; 1% of 390,000 active
Target sequence (Q9UNA4 whole entry, looked up): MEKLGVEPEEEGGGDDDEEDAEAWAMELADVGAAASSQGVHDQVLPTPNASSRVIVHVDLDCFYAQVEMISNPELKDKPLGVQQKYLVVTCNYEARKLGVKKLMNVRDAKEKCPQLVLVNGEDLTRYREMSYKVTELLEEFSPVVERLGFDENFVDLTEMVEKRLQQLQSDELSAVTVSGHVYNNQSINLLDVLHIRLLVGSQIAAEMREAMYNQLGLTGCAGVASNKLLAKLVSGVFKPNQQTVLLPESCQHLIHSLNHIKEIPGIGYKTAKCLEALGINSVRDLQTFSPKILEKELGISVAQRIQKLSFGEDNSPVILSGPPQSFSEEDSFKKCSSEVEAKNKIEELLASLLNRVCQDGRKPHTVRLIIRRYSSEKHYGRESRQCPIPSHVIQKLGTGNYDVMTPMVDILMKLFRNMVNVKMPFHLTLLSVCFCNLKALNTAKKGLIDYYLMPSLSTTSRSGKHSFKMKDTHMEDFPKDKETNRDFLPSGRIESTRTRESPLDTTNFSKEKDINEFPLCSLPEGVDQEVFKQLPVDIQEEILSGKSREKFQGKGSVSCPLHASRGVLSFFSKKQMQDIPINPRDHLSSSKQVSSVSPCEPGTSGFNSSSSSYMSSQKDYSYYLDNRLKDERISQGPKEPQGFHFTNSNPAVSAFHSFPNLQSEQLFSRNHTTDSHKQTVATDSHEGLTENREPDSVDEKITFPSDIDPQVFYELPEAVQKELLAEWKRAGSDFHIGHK
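Fluorescent replication assay read twice, at 0 min and 10 min after adding 50 nM (final) substrate. Enzyme (10 nM) and compounds were first incubated 15 min at room temperature; enzyme-free buffer wells were negative controls.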
WRN helicase inh – qHTS for Inhibitors of WRN Helicase; Potency, µM (titrated, usually from 114 µM), actives largely listed as inhibitors; WRN helicase unwinding, fluorescent forked duplex, kinetic; 0.46% of 360,000 active; note: nearly all actives have a fitted effect of over 55% in size
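Kinetic fluorescence helicase assay: unwinding of a quenched forked DNA duplex (100 nM final) with 2 mM ATP final raises red fluorescence (525/598 nm). Compounds sat 15 min at room temperature with 20 nM WRN beforehand.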
POLH inh – qHTS for Inhibitors of Polymerase Eta; DNA polymerase eta (Homo sapiens), Q9Y253; recombinant Pol eta, fluorescent DNA replication assay; Potency, µM (series often up to 114 µM), hits mostly inhibitors; 1.2% of 390,000 active; AID 588591, 2011
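Pol eta (10 nM) was preincubated with compounds for 15 min at room temperature, after which fluorescent replication substrate (50 nM final) was added to start the reaction. Fluorescence was read kinetically at 0 and 10 min.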
Pol beta inh – qHTS Assay for Inhibitors of DNA Polymerase Beta; P06746; Pol beta primer extension/strand displacement, fluorescence kinetic; Potency, µM (series often up to 114 µM), most hits filed as inhibitors; 1.3% of 340,000 active; AID 485314, 2010
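Human Pol beta at 10 nM; strand-displacement substrate 50 nM final. Compound exposure 15 min at room temperature before start, reaction 10 min at room temperature.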
POLK inh – qHTS for Inhibitors of Polymerase Kappa. DNA polymerase kappa (Homo sapiens), Q9UBT6. purified Pol kappa, fluorescent DNA synthesis assay, 10 min. Potency, µM (top dose mostly 107 µM), most hits filed as inhibitors. 0.53% of 400,000 active
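First, compounds were pin-transferred onto 10 nM Pol kappa. After 15 min at room temperature, substrate was added to 50 nM final. Fluorescence was then measured kinetically at 0 and 10 min.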
FEN1 inhibitor – qHTS Assay for the Inhibitors of Human Flap endonuclease 1 (FEN1) | Potency, µM (titrated, usually from 114 µM), most hits filed as inhibitors | AID 588795, 2011 | Recombinant FEN1 flap cleavage, fluorescence, 15 min | P39748 | 0.35% of 390,000 active; note: nearly all actives have a fitted effect of over 65% in size
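Quantitative HTS format: each compound was titrated, incubated with 10 nM nuclease for 15 min at room temperature, then challenged with flap substrate at 50 nM final. Signal change over 15 min gave concentration–effect curves.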
Numbers stand for hits; [ ] = remark or other dose. An excerpt weighted towards active compounds, which were near 2.4% of everything screened. Calls come from the whole dose curve; as a rule, active = well fitted curve in the direction sought with a large enough effect; inconclusive = small, poorly fitted or top-dose-only effect, or another doubt; inactive = no such curve, though single readings can be large; an effect the other way counts as inactive or inconclusive.

For COC(=O)C(Cc1ccc(O)cc1)NC(=O)CCc1ccco1 (centres undefined) the results were Pol iota inh inactive, WRN helicase inh inactive, POLH inh inactive, Pol beta inh inactive, POLK inh inactive and FEN1 inhibitor inactive.
`COc1ccc(OC)c(C(c2c(C)[nH][nH]c2=O)c2c(C)[nH][nH]c2=O)c1` gave Pol iota inh 28µM, WRN helicase inh inactive, POLH inh inactive, Pol beta inh inactive, POLK inh inactive and FEN1 inhibitor inactive.
`COc1ccc(C=O)cc1COc1ccc(C)cc1[N+](=O)[O-]` gave Pol iota inh inactive, WRN helicase inh inactive, POLH inh inactive, Pol beta inh inactive, POLK inh inactive and FEN1 inhibitor inactive.
For CCN(CC)c1ccc(/C=C2\SC(N)=NC2=O)cc1 the results were Pol iota inh inactive, WRN helicase inh inactive, POLH inh inactive, Pol beta inh inactive, POLK inh inactive and FEN1 inhibitor inactive.
`COc1cccc(C(C[N+](=O)[O-])c2c(C)[nH]n(-c3ccccc3)c2=O)c1` (centres undefined) gave Pol iota inh 2.51µM, WRN helicase inh inactive, POLH inh inactive, Pol beta inh inactive, POLK inh inactive and FEN1 inhibitor inactive.
`CCC(c1nnnn1-c1c(C)cccc1C)N1CCN(C/C=C/c2ccccc2)CC1` (centres undefined) gave WRN helicase inh inactive.
`CCOC(=O)[C@]12CCC=C1N(Cc1cccc3ccccc13)C(=O)[C@H](CC(=O)NCc1ccccc1)C2` gave WRN helicase inh inactive.
`S=C(NCc1ccccc1)N1CCN(C2CCCCC2)CC1` gave Pol iota inh inactive, WRN helicase inh inactive, POLH inh inactive, Pol beta inh inactive, POLK inh inactive and FEN1 inhibitor inactive.
For O=C(Cn1ncc(Cl)c(Cl)c1=O)NC1CCS(=O)(=O)C1 (centres undefined) the results were Pol iota inh 14µM, WRN helicase inh inactive[11.6 µM], POLH inh inconclusive, Pol beta inh inconclusive, POLK inh inconclusive and FEN1 inhibitor inactive.
`C=Cc1ccc(Cn2c(C)c(CNCCc3ccccc3C)c(C(=O)O)c2C)cc1` gave Pol iota inh inactive, POLH inh inactive, Pol beta inh inactive, POLK inh inactive and FEN1 inhibitor inactive.
For CCOc1ccc(S(=O)(=O)N(C)CC(=O)N2CCCC2)cc1 the results were Pol iota inh inactive, WRN helicase inh inactive, POLH inh inactive, Pol beta inh inactive, POLK inh inactive and FEN1 inhibitor inactive.
CCc1cc(=O)oc2c(CN3CCN(C)CC3)c(O)c(Cl)cc12 was read as Pol iota inh inactive, WRN helicase inh inactive, POLH inh inactive, Pol beta inh inactive, POLK inh inactive and FEN1 inhibitor inactive.
For Cc1cccc(N(CC(=O)NC2CCCC2)C(=O)CCC(=O)Nc2cc(C)on2)c1 the results were Pol iota inh inactive, WRN helicase inh inactive, POLH inh inactive, Pol beta inh inactive, POLK inh inactive and FEN1 inhibitor inactive.
For CCN(CC)c1ccc(C(=C2C=CC(=[N+](CC)Cc3cccc(S(=O)(=O)[O-])c3)C=C2)c2ccc(N(CC)Cc3cccc(S(=O)(=O)O)c3)cc2)cc1 the results were POLK inh 4.2µM.
For O=C1NC2CCCCC2C(=O)N1OS(=O)(=O)c1ccccc1 (centres undefined) the results were Pol iota inh inconclusive, WRN helicase inh 50.1µM, POLH inh inactive, POLK inh inactive and FEN1 inhibitor inactive.
CC(=O)c1ccc2c3c(cccc13)C(=O)N(CCc1ccccc1)C2=O was read as Pol iota inh inconclusive, WRN helicase inh inactive[11.6 µM], POLH inh 28.2µM, Pol beta inh 31.6µM, POLK inh inconclusive and FEN1 inhibitor inactive.
Screening CCCOc1c(Br)cc(C(N)=O)cc1OCC returned Pol iota inh inactive, WRN helicase inh inactive, POLH inh inactive, Pol beta inh inactive, POLK inh inactive and FEN1 inhibitor inactive.
O=C(N=Nc1c(O)n(Cc2ccccc2)c2ccccc12)c1ccncc1 was read as Pol iota inh inactive, WRN helicase inh inactive, POLH inh inactive, Pol beta inh inactive, POLK inh inactive and FEN1 inhibitor inactive.
Screening Oc1ccc(Br)cc1-c1cc(-c2ccc(Cl)cc2)n[nH]1 returned Pol iota inh inactive, WRN helicase inh inactive, POLH inh inactive, Pol beta inh inactive, POLK inh inactive and FEN1 inhibitor inactive.
For Cc1cc(C(c2ccc(C)o2)c2ccc(C)o2)c(O)c([N+](=O)[O-])c1 the results were Pol iota inh inconclusive, WRN helicase inh inactive, POLH inh inactive, Pol beta inh inactive, POLK inh inactive and FEN1 inhibitor inactive.
For Cc1cc(C)nc(NS(=O)(=O)c2ccc(Br)cc2)n1 the results were Pol iota inh inactive, WRN helicase inh inactive, POLH inh inactive, Pol beta inh inactive, POLK inh inactive and FEN1 inhibitor inactive.
Screening O=C(Nc1ccc(F)cc1)N[C@@H]1CC[C@@H](CCn2cc(-c3ccc(F)cc3)nn2)O[C@@H]1CO returned WRN helicase inh inactive.
`COc1cc(C(c2c(C)[nH][nH]c2=O)c2c(C)[nH][nH]c2=O)ccc1OC(=O)c1cccc([N+](=O)[O-])c1` gave Pol iota inh 10µM, WRN helicase inh inactive, POLH inh inactive, Pol beta inh inactive, POLK inh inactive and FEN1 inhibitor inactive.
COc1ccccc1/C=C/C1=NC(=C\C=C/c2ccccc2)/C(=O)O1 was read as Pol iota inh inconclusive, WRN helicase inh inactive, POLH inh inconclusive, Pol beta inh 20µM, POLK inh inactive and FEN1 inhibitor inactive.
O=C(COc1ccc(Cl)cc1)OCc1cc(=O)n2nc(-c3cccs3)sc2n1 was read as Pol iota inh inconclusive, POLH inh inconclusive, Pol beta inh 25µM, POLK inh inactive and FEN1 inhibitor inactive.
COc1ccc2nc(N3CCCCC3)c(/C=C3\SC(=S)NC3=O)cc2c1 was read as Pol iota inh inactive, WRN helicase inh inconclusive, POLH inh 35µM, Pol beta inh inactive, POLK inh inactive and FEN1 inhibitor inactive.
c1ccc(SSc2ccccn2)nc1 was read as Pol iota inh inconclusive, WRN helicase inh 22.4µM, POLH inh inactive, POLK inh inactive and FEN1 inhibitor inconclusive.
COc1ccccc1C=C1SC(=S)NC1=O was read as Pol iota inh inconclusive, WRN helicase inh inactive, POLH inh inconclusive, POLK inh inactive and FEN1 inhibitor inactive.
Fc1ccccc1-c1nnc2n1N=C(c1ccc(OC(F)F)c(OCC3CC3)c1)CS2 was read as Pol iota inh inactive, POLH inh inactive, POLK inh inactive and FEN1 inhibitor inactive.

Screening data as filed in PubChem BioAssay.
